Measurements taken from PubChem BioAssay AID1347043 (National Center for Advancing Translational Sciences (NCATS), 2019).
Screen size: about 76,000 compounds; about 1,900 (2.5%) were called active. Not shown: some 5% with an inconclusive outcome. The call rests on the fitted dose curve; in most records, active means well fitted inhibition curve with a large enough effect; inconclusive means small, poorly fitted or top-dose-only effect; inactive means flat fitted curve, though single readings scatter. Many of the other results were omitted from the sample, so actives are more common in it than they were.

Each molecule was assayed against Luciferin 4-monooxygenase (Photinus pyralis) (UniProt P08659) (assay: Firefly luciferase inhibition profiling of diverse chemical library using quantitative high-throughput screening). Settings: purified P. pyralis luciferase, luminescence, biochemical; series mostly up to 115 µM; activity change, negative = inhibition: at the top concentration.
Sequence of Luciferin 4-monooxygenase (Photinus pyralis) (P08659 whole entry, looked up): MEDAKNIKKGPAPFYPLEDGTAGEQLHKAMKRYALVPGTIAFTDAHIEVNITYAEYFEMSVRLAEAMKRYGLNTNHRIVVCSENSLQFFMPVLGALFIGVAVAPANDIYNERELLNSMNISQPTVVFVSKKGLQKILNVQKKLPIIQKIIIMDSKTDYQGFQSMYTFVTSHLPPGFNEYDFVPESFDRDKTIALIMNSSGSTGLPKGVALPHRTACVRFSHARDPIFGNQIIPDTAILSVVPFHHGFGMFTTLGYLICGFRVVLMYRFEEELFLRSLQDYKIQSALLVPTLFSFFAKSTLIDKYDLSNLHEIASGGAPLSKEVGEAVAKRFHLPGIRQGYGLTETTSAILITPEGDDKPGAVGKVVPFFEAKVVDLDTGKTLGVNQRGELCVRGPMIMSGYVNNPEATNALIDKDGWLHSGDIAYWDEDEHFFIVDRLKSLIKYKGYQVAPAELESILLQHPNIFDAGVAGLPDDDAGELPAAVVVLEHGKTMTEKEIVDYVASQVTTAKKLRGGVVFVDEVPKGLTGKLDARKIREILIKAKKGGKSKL
Excerpt: Firefly (Photinus pyralis) luciferase is one of the most commonly used transcriptional reporters for a number of reasons. It is considered one of the more dynamically responsive reporters - that is, responsive to changes in reporter transcription - as it requires no post-translational modifications and is enzymatically active directly after protein synthesis (Wood, 1998). Additionally, the half-life of the luciferase protein is short relative to other reporter-gene products (Wood, 1995). Whereas reporters with long half-lives potentially allow for increased signal due to accumulation of reporter-gene product, once accumulated in the cell, dynamic changes in reporter-gene expression may be difficult to detect(Fan and Wood, 2007; Almond et al., 2004). It has been shown that wild-type P. pyralis luciferase has a half-life of approximately four hours in mammalian cells (Thompson et al., 1991). Firefly luciferase reporter-gene assays are also generally considered one of the most sensitive assay types (Wood, 1995; Wood, 1998). Although light produced in a bioluminescence reaction is of lower intensity than that produced during fluorescence emission, this is offset by little to no background light inherent to luminescent assays. Thus the luciferase reporter can be expressed at much lower levels than fluorescent proteins while still providing robust signal. However, it was initially observed, in 1991, by Thompson et al., that compounds that resemble the substrates of firefly luciferase (FLuc) can act as competitive inhibitors of the enzyme, and that these compounds, upon interaction with luciferase in the cell, can actually stabilize the protein and increase its half-life. Accumulated intracellular FLuc protein can be measured as an increase in luminescence signal, upon addition of detection reagents (which contain high concentrations of FLuc substrates) commonly used in high-throughput screening. In cell-based reporter gene assays that use FLuc as the reporter gene to quantitate the potential influence of a given compound against the target biology, this apparent increase in luminescence can mistakenly be interpreted as identification of a compound that is active against the target of interest. FLuc inhibitory compounds that stabilize the FLuc protein will give an identical read-out, making it difficult to distinguish compounds that are active against the target from those active against FLuc. In summary, the results generated here constitutes a valuable resource for the scientific community and provides insight on identifying compounds with inhibitory activity for the commonly-used reporter, firefly luciferase. References: -Almond, B., Zdanovsky, A., Zdanovskaia, M., Ma, D., Stecha, P., Paguio, A., Garvin, D., and Wood, K. (2004). Introducing the Rapid Response Reporter Vectors. Promega Notes 87, 18-22. -Fan, F., and Wood, K.V. (2007). Bioluminescent assays for high-throughput screening. Assay Drug Dev Technol 5, 127-136. -Thompson, J.F., Hayes, L.S., and Lloyd, D.B. (1991). Modulation of firefly luciferase stability and impact on studies of gene regulation. Gene 103, 171-177. -Wood, K.V. (1998). The chemistry of bioluminescent reporter assays. Promega Notes 65, 14-20. -Wood, K.V. (1995). Marker proteins for gene expression. Curr Opin Biotechnol 6, 50-58.
Reagents: 50mM Tris acetate, pH 7.5; 10mM Mg acetate; 10uM D-luciferin (Sigma #L9504); 10uM ATP; 0.01% Tween-20; 0.05% BSA; 10nM P. pyralis luciferase (Sigma #L9506) Control compounds used were two known firefly luciferase inhibitors (compounds (2) and (5) in Auld et al., 2010), and DMSO. Assay Summary: Three microliters containing firefly luciferase substrates in buffer (final concentrations: 50mM Tris acetate, pH 7.5, 10mM Mg acetate, 0.01% Tween-20, 0.05% BSA, 10uM D-luciferin, and 10uM ATP) are dispensed into each well of a Greiner white, solid-bottom 1536-well format plate using a flying reagent dispenser (FRD). […]
Further: nearly all actives have a fitted effect of over 65% in size.
On the % scale 0 is the no-effect control and ±100 the full control effect.

Q: `O=C(NCC1Cn2cccc2C(=O)N1Cc1ccccc1)c1ccc(F)cc1` (stereo not drawn) was tested. Which “activity change, negative = inhibition” value did it give?
A: -1.37% (inactive)

Q: `CCCCCCOC(=O)C1=CN(C)S(=O)(=O)N=C1C` was tested. Which “activity change, negative = inhibition” value did it give?
A: -7.56% (inactive)

Q: For `O=C(NC1CC1)[C@@H]1C[C@H](Oc2cccnc2)CN1C(=O)C1CCC1`, which “activity change, negative = inhibition” value is on record?
A: -5.55% (inactive)

Q: With `O=C(NCc1ccccn1)C1CN(S(=O)(=O)c2cccs2)CC12CCCCC2` (stereo not drawn) as the molecule, how does the “activity change, negative = inhibition” value read?
A: -9.22% (inactive)

Q: `Cc1nn(-c2ccc(C(C)C)cc2)c(C)c1[C@@H]1C=C[C@@H](NC(=O)Nc2ccccc2)C1` was tested. Which Potency did it give?
A: 3.55 µM (active)

Q: With `COc1ccc(-c2cc(N3CCC(NC(=O)c4ccc(N(C)C)cc4)C3)n[nH]2)cc1` (stereo not drawn) as the molecule, how does the “activity change, negative = inhibition” value read?
A: -24.6% (inactive)

Q: Which Potency does the source give for `O=C(NC1CCN(c2cc(-c3ccc(F)cc3)[nH]n2)C1)c1cc2ccccc2[nH]1` (stereo not drawn) here?
A: 6.31 µM (active)

Q: With `O=C(c1ccoc1)N1CCN(C(=O)c2nnn3c2COC(c2ccc(Cl)cc2)C3)CC1` (stereo not drawn) as the molecule, how does the “activity change, negative = inhibition” value read?
A: -1.41% (inactive)

Q: With `CN(C)CCN(C)c1ccc(-c2nc(-c3ccccc3F)no2)cn1` as the molecule, how does the Potency read?
A: 15.8 µM (active)

Q: With `Cc1c(Cl)cccc1NC(=O)N1C[C@@H](F)C[C@H]1C(=O)N1CCc2ccccc2C1` as the molecule, how does the “activity change, negative = inhibition” value read?
A: -4.6% (inactive)

Q: How did the “activity change, negative = inhibition” value turn out when `CC(C)CCN1C(=O)CC[C@]2(C(=O)N3CCN(C)CC3)CCCC[C@@H]12` was run?
A: -0.341% (inactive)

Q: How did the “activity change, negative = inhibition” value turn out when `Cc1cn2nc(C(=O)NCc3ccc(F)cc3)cc2c(N2CCCC2)n1` was run?
A: 0% (inactive)

Q: For `O=C([C@@H]1C[C@H](F)CN1C(=O)c1ccccc1OC(F)(F)F)N1CCCCC1`, which “activity change, negative = inhibition” value is on record?
A: 1.44% (inactive)

Q: With `CN(C)c1ccc(C(=O)N2CCN(C(=O)c3nnn4c3COC(c3ccc(Cl)cc3)C4)CC2)cc1` (stereo not drawn) as the molecule, how does the “activity change, negative = inhibition” value read?
A: -8.23% (inactive)

Q: `COc1ccc(-c2noc(-c3cccn3CC(=O)Nc3ccccc3)n2)cc1F` was tested. Which “activity change, negative = inhibition” value did it give?
A: 0.68% (inactive)

Q: Which “activity change, negative = inhibition” value does the source give for `COc1cccc(C(=O)N2CCC(C(NC(=O)c3ccccc3C)C(=O)NCC(C)C)CC2)c1` (stereo not drawn) here?
A: -5.87% (inactive)

Q: For `O=C(C[C@@H]1CCNC[C@@H]1Cc1cc(CSc2ccccc2)on1)NCc1ccc2c(c1)OCO2`, which “activity change, negative = inhibition” value is on record?
A: -0.784% (inactive)

Q: Which “activity change, negative = inhibition” value does the source give for `COc1ccc(C2Cn3nnc(C(=O)N4CCC(C(=O)NCC5CCCCC5)CC4)c3CO2)cc1` (stereo not drawn) here?
A: 2.8% (inactive)

Q: Which “activity change, negative = inhibition” value does the source give for `Cc1cccc(C(=O)N2C[C@@H](F)C[C@H]2C(=O)N2CCCCC2)c1` here?
A: 39.2% (inactive)

Q: `Cn1cccc1C(=O)N1CCCC(c2nc(-c3ccccc3)no2)CCNC(=O)CC1` (stereo not drawn) was tested. Which “activity change, negative = inhibition” value did it give?
A: 2.73% (inactive)

Q: How did the “activity change, negative = inhibition” value turn out when `O=C(Nc1cccc(Cl)c1)C1CCCN(c2nc3ncccc3o2)C1` (stereo not drawn) was run?
A: 3.77% (inactive)

Q: `CNC(=O)[C@@H]1CN(C(=O)c2n[nH]c3ccccc23)C[C@H]1c1n[nH]c(C)n1` was tested. Which “activity change, negative = inhibition” value did it give?
A: -7.09% (inactive)

Q: `COC(=O)c1ccccc1NC(=O)Cn1nc2n(c1=O)CCCCC2` was tested. Which “activity change, negative = inhibition” value did it give?
A: -2.82% (inactive)

Q: How did the “activity change, negative = inhibition” value turn out when `CC(C)CCN1C(=O)CC[C@]2(C(=O)N3CCN(CC(C)C)CC3)CCCC[C@@H]12` was run?
A: 1.21% (inactive)

Q: `Cc1ocnc1C(=O)N1CCc2nc(N)nc(N3CC[C@H](O)C3)c2CC1` was tested. Which “activity change, negative = inhibition” value did it give?
A: -2.27% (inactive)

Q: How did the “activity change, negative = inhibition” value turn out when `COc1ccccc1OCc1cc(C(=O)NCc2n[nH]c3c2CCC3)n[nH]1` was run?
A: -12.1% (inactive)

Q: `Cc1ccc(-c2nc(C(=O)N3CCN(c4ccccn4)CC3)no2)cc1` was tested. Which Potency did it give?
A: 14.1 µM (active)

Q: With `CN1c2cc(C(=O)Nc3ccccc3)ccc2C(=O)N2CCCCCC21` (stereo not drawn) as the molecule, how does the Potency read?
A: 6.31 µM (active)

Q: With `COCCn1c(CO)nnc1C1CC(NC(=O)c2sc(C)nc2C)C1` (stereo not drawn) as the molecule, how does the “activity change, negative = inhibition” value read?
A: -3.21% (inactive)

Q: How did the Potency turn out when `CC(=O)NC1(C)CCN(Cc2cccc(-c3ccc(C(=O)c4ccccc4)cc3)c2)C1` (stereo not drawn) was run?
A: 39.8 µM (active)

Q: For `CCC(CC)N1CCN(C(=O)c2ccc3c(c2)N(S(C)(=O)=O)CC3)CC1`, which Potency is on record?
A: 35.5 µM (active)

Q: `Cn1cnnc1CC1CCN(c2nnnn2-c2ccccc2)CC1` was tested. Which “activity change, negative = inhibition” value did it give?
A: 1.99% (inactive)

Q: How did the “activity change, negative = inhibition” value turn out when `c1ccc(CN2CCNc3cc(NCc4cccnc4)ncc3C2)cc1` was run?
A: 13.2% [at 172 µM] (inactive)

Q: `CCC(C(=O)Nc1ccc2c(c1)CN(Cc1cc(F)cc(F)c1)C(=O)CO2)c1ccccc1` (stereo not drawn) was tested. Which “activity change, negative = inhibition” value did it give?
A: 1.72% (inactive)

Q: `O=C(O)[C@@H]1CN(C(=O)NC2CCCC2)C[C@H]1c1ccccn1` was tested. Which “activity change, negative = inhibition” value did it give?
A: 0% (inactive)

Q: How did the Potency turn out when `CCN1CCN(C(=O)C23CCCC=C2N(C2CCCC2)C(=O)CC3)CC1` (stereo not drawn) was run?
A: 39.8 µM (active)

Q: `O=C(NC1CCN(c2cc(-c3ccc(Cl)cc3)[nH]n2)C1)c1c[nH]c2ccccc12` (stereo not drawn) was tested. Which “activity change, negative = inhibition” value did it give?
A: -19.2% (inactive)

Q: With `Fc1ccc(Cc2nc3nccc(-c4ccco4)n3n2)cc1` as the molecule, how does the “activity change, negative = inhibition” value read?
A: -2.42% (inactive)

Q: Which “activity change, negative = inhibition” value does the source give for `CCC1=C(C(=O)OC)C(c2ccc(C)cc2C)N2C(CC(=O)N3CCOCC3)=CSC2=N1` (stereo not drawn) here?
A: -4.47% (inactive)

Q: How did the “activity change, negative = inhibition” value turn out when `O=C(CC1CCCC1)N1CCC(c2nc(C3CCOCC3)no2)CC1` was run?
A: 0% (inactive)

Q: Which Potency does the source give for `COc1cc(F)ccc1-c1ccc(COc2ccc3c(cnn3CCC(=O)O)c2)cc1` here?
A: 44.7 µM (active)

Q: Which “activity change, negative = inhibition” value does the source give for `COCCNC(=O)CCc1c(C)nn(-c2ccccc2)c1Oc1ccccc1F` here?
A: -0.838% (inactive)

Q: Which “activity change, negative = inhibition” value does the source give for `Cc1ccc(C(=O)N2CCN(C(=O)c3nnn4c3COC(c3ccccc3)C4)CC2)cc1` (stereo not drawn) here?
A: -10.9% (inactive)

Q: With `Cc1ccc(CNC(=O)N2CCN(C(=O)N3CC4CC(C3)[C@H]3CCCC(=O)N3C4)CC2)cc1` (stereo partly drawn) as the molecule, how does the “activity change, negative = inhibition” value read?
A: 0% (inactive)

Q: `CCOc1ccc(NC(=O)c2ccc3c(c2)N(C)C2CCCN2C3=O)cc1` (stereo not drawn) was tested. Which Potency did it give?
A: 44.7 µM (active)

Q: How did the “activity change, negative = inhibition” value turn out when `Nc1nc(C2CC(NC(=O)CCc3nc4ccc(F)cc4[nH]3)C2)cc(=O)[nH]1` (stereo not drawn) was run?
A: 1.51% (inactive)

Q: How did the “activity change, negative = inhibition” value turn out when `Cc1cccn2c(CC(=O)NCC3CCN(c4cnn(C)c(=O)c4)C3)cnc12` (stereo not drawn) was run?
A: 10.5% (inactive)

Q: `O=C(NC1CCN(c2cc(-c3ccc(F)cc3)[nH]n2)C1)c1ccc2c(c1)OCO2` (stereo not drawn) was tested. Which “activity change, negative = inhibition” value did it give?
A: 5.21% (inactive)
